From PubChem BioAssay (NCI) come the findings set out here.

Structures are written as SMILES. The panel holds about 83,000 compounds, 20% with a hit somewhere; the sample as a whole holds those more often.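 Values shown are percent growth following 48 h exposure of cells in 96-well plates to a single concentration of compound; below 10 was considered active.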 A number with no mark means an inactive call. Activity calls are given as the source filed them.

Experiment in all cases: NCI-60 one-dose screen, 48 h (100 = growth as untreated, 0 = no growth, -100 = all killed)
Holding throughout (conditions): 10 µM

Assay [1] deals with NCI-H23 lung.
The test system of assay [2] is NCI-H226 lung.
Assay [3] deals with NCI-H322M lung.
Assay [4] has as its system HOP-62 NSCLC.
Assay [5] deals with NCI-H460 lung.
Assay [6] has as its system NCI-H522 lung.
In assay [7] the test system is A549/ATCC NSCLC.
For assay [8], the system named is 786-0 renal.
Assay [9] concerns COLO 205 colon.
In assay [10] the test system is DU-145 prostate.

For `O=c1[nH]c(-c2ccc(Cl)cc2)nc2sc3c(c12)CCCC3`, the growth was 86.1% in assay [1]; 78.1% in [2]; 114% in assay [3]; 55.7% in assay [4]; 52.2% in assay [5]; 82.4% in assay [6]. Further, the growth in assay [7] was 95.8%; in assay [8], 95.7%; in assay [9], 109%; in assay [10] it was 63.9%.
`CC(=O)/C(=C/c1ccccc1)C(=O)CC(C)C`: the growth in [1] is 100%; in [2], 106%; in [3] it was 116%; in [4], 115%; in assay [5], 99.8%; in assay [6] it was 95.2%. Also, the growth in [7] was 97%; in assay [8], 95.9%; in assay [9] it was 100%; in assay [10], 92.8%.
For `CCN(CC)CCOc1nc2ccccc2c2c1-c1ccc(OC)cc1C2=O`, the growth in assay [1] is -29% (active); in [2] it was 14%; in assay [3], -29.3% (active); in assay [4], -4.04% (active); in [5], -34.4% (active); in assay [6], -56.4% (active). Further, the growth in assay [7] was -28.5% (active); in assay [8], 0.417% (active); in assay [9] it was -57.1% (active); in assay [10] it was -8.05% (active).
With `O=C1Nc2ccccc2C1=NC1CCCCC1`, the growth in [1] was 95.2%; in [2], 92%; in assay [3] it was 90.3%; in assay [4], 88.3%; in [5], 105%; in [6] it was 70.4%. In addition, the growth in assay [7] was 103%; in assay [8], 93.6%; in [9] it was 96.5%; in assay [10] it was 110%.
As to `CN(C)CC(O)c1ccc2cc(Br)c3ccccc3c2c1` (stereo not given), the growth in [1] was 80.1%; in [2], 78.7%; in [3], 72.7%; in assay [4], 62.1%; in assay [5] it was 37%; in assay [6], 65.6%. Further, the growth is 57.1% in [7], 54% in assay [8], -67.8% (active) in assay [9] and 70.7% in assay [10].
Consider `CC(=O)C1CCC2C3CC(F)C4=CC(=O)CCC4(C)C3C(O)CC12C` (stereo not given), for which the growth in assay [1] was 104%; in assay [2], 85.9%; in assay [3], 90.9%; in assay [4], 93%; in assay [5], 103%; in [6], 85.8%. Besides, the growth was 82.3% in [7], 96.3% in [8], 104% in assay [9] and 110% in [10].
Turning to `Oc1[nH]c2cc(Cl)ccc2c1/C=c1/ccc2c(c1)N=C(c1cc(F)cc(F)c1)N=2`, the growth in assay [1] is 28.3%; in assay [2], 55.1%; in [3] it was 49.1%; in [4], 25.3%; in [5], 6.1% (active); in [6], -3.39% (active). The growth in assay [7] is 37.9%; in assay [8] it was 36.7%; in [9], -0.0984% (active); in assay [10], -8.59% (active).
In the case of `Oc1[nH]c2ccc(Cl)cc2c1/C=c1/ccc2c(c1)N=C(c1cc(F)cc(F)c1)N=2`, the growth was 64% in assay [1]; 86.1% in assay [2]; 93.2% in assay [3]; 58.7% in [4]; 63.8% in assay [5]; 33.7% in assay [6]. Also, the growth in assay [7] is 57.4%; in assay [8], 85.9%; in [9], 77.1%; in assay [10] it was 81.8%.
Consider `O=C(/C(=C/c1ccccc1)CN1CCCCC1)c1ccccc1`, for which the growth is -51.5% (active) in assay [1]; -31% (active) in [2]; 47.1% in [3]; -26.5% (active) in assay [4]; -23.9% (active) in assay [5]; -84% (active) in assay [6]. For the same compound, the growth is -14.2% (active) in assay [7], -91.5% (active) in assay [8], -79.1% (active) in assay [9] and 8.22% (active) in [10].
For the compound `COc1cc(/C=N/NC(=O)c2ccccc2Nc2cccc(C(F)(F)F)c2)cc(OC)c1OC`, the growth was 45.3% in assay [1]; 36.9% in assay [2]; 47% in assay [3]; 133% in assay [4]; -17.6% (active) in [5]; 4.06% (active) in assay [6]. The growth in assay [7] is 15%; in assay [8], 177%; in assay [9], 54.4%; in assay [10], -22.6% (active).
On to `O=C(Nc1cccc(-n2cc(-c3ccncc3)c(-c3ccc(O)c(Cl)c3)n2)c1)Nc1ccc(Cl)c(Cl)c1`, for which the growth in [1] is 5.31% (active); in assay [2] it was 51.1%; in [3] it was -6.78% (active); in assay [4], 8.83% (active); in assay [5], -4.26% (active); in assay [6], -13.1% (active). Further, the growth in [7] is 0.252% (active); in assay [8] it was -6.94% (active); in [9], 77.8%; in assay [10] it was 11.5%.
As to `Cc1cc(Nc2ccc(Cl)cc2)nc(NCCCNc2ccnc3cc(Cl)ccc23)n1`, the growth in assay [1] was 51.2%; in assay [2], 102%; in assay [3] it was -0.971% (active); in [4] it was -22.6% (active); in [5], -44.9% (active); in [6], -78.8% (active). Moreover, the growth in assay [7] is -55.2% (active); in assay [8] it was -98.7% (active); in assay [9], -91.1% (active); in assay [10], 1.28% (active).
`CN(C)CCN1C(=O)c2cccc3cc(N)cc(c23)C1=O`: the growth was 31.5% in [1]; -30.3% (active) in assay [2]; 29.4% in [3]; 34% in assay [4]; 0.597% (active) in [5]; -28.3% (active) in assay [6]. The growth in assay [7] was 12%; in assay [8], 25.7%; in [9], 26.2%; in [10], 4.45% (active).
